Test results reported in PubChem BioAssay AID602332 (National Center for Advancing Translational Sciences (NCATS), 2012).
Where “and” joins values, the source holds several entries; their conditions need not be identical. Equal entries are not always repeated. The whole screen tested about 420,000 compounds, of which about 75 (0.02%) were called active. The call rests on the fitted dose curve; in most records, active means well fitted activation curve with a large enough effect; inconclusive means small, poorly fitted or top-dose-only effect; inactive means no such curve, though single readings can be large or run the other way. The sample as a whole holds a higher share of actives than the screen did. Some structures have more than one record in an assay (separate samples or runs), and their calls can disagree.

Assay: qHTS for Inducers of the Endoplasmic Reticulum Stress Response (ERSR) in Human Glioma: qHTS; further: nearly all actives have a fitted effect of over 35% in size; on activation: % of control where 0% means no effect
Settings: U87-MG GRP78 promoter luciferase reporter, 16 h; activation: hits give high values
Description: Primary protein unfolding takes place for many diseases, including diabetes and hypoxia, , and triggers a reaction in the cells called ER stress response (ERSR). ). ERSR is designed as a repair mechanism, but ultimately leads to cell death via apoptosis if conditions triggering protein unfolding persist (1). The molecular clue to ERSR activation is the enhancement of the expression of key molecular chaperones, including the glucose regulated protein (GRP) 78. GRP78 is the main sensor for protein folding and the main actuator of the ERSR.
In a collaboration between the Southern Research Institute and the NIH Chemical Genomics Center, a cell based screen was developed that reliably uses GRP78 as a sensor to identify small molecules as inducers of ERSR. In resting conditions, GRP78 binds proteins and acts as a natural repressor. Once unfolded proteins are present in the ER, GRP78 releases some of the repressors and binds to the unfolded proteins. The release of the repressors executes the ERSR program. Using a human glioma cell line in a miniaturized, luminescent format, a high-throughput screen was developed to identify actuators of the ERSR.
(1) Soboloff, J. and S. A. Berger (2002). "Sustained ER Ca2+ depletion suppresses protein synthesis and induces activation-enhanced cell death in mast cells." J Biol Chem 277(16): 13812-20.
NIH Chemical Genomics Center [NCGC]
NIH Molecular Libraries Probe Centers Network [MLPCN]
Assay Submitter (PI): Maurizio Grimaldi, Southern Research Institute
Stable transfected human glioma cell line, U87-MG, are dispensed at density 1000 cells/well into Greiner white solid bottom 1536-well assay plates. Compounds are transferred via Kalypsys pin tool equipped with 1536-pin array (10nl slotted pins, V&P Scientific, San Diego, CA). The assay plates will be incubated for 16 hours and developed by adding appropriate quantities of the Promega Bright Glo reagent. The plates will be incubated at room temperature for 10 minutes prior to being transferred into a ViewLux high-throughput CCD imager (PerkinElmer), wherein end-point measurements of luminescence are acquired.
Potency means the concentration at half of the fitted maximal effect.

activation, inactive:
COc1ccc(CN2CCOc3c(cc(-c4ncc(C(F)(F)F)cc4Cl)cc3OCC3CCCO3)C2)c(O)c1 (stereo not given) -0.626%, COC(=O)C1CCCCN1Cc1ccc2c(c1)CN(Cc1cc(OC)c3c(c1)OCO3)CCO2 (stereo not given) 0.195%, CCOCCOC(=O)C(C)Oc1ccc(Oc2ncc(C(F)(F)F)cc2Cl)cc1 (stereo not given) 3.45%, CCCNC(=O)OC[C@@H]1O[C@H](c2ccccc2)C=C[C@@H]1Oc1ccc(OC)cc1 -2.78%, O=C1OCCC=C1[C@@H](O)CCc1ccccc1 3.05%, COC(=O)c1c(OCc2ccc(F)cc2)cc(=O)n2c1CCN(Cc1ccc3cccnc3c1)CC2 -4.1%, Cc1ccc(/C=C(\C#N)C(=O)Nc2cc(C)ccc2C)cc1 -3.56%, C#C[C@]1(O)CC[C@H]2[C@@H]3CCC4=CC(=O)CC[C@@H]4[C@H]3CC[C@@]21CC 3.01% and -1.02%, O=C(c1cccc(Cn2cccn2)c1)N1CCOc2c(cc(-c3csc4ccccc34)cc2OC2CCOC2)C1 (stereo not given) -1.78%, C(=Nc1ccc(/C=C/c2ccnc3ccccc23)cc1)Nc1ccc(/C=C/c2ccnc3ccccc23)cc1 -10.1%, FC(F)(F)c1cccc(-c2cn[nH]c2C2CCCN(Cc3cccn3-c3ccccn3)C2)c1 (stereo not given) -5.05%, O=C(NCC1(N2CCCCC2)CCCCC1)c1cccc(S(=O)(=O)Nc2ccccc2Cl)c1 -4.77%, Cc1ccc2c(C)nc(N3CCCC(C(=O)NC(C)(C)CO)C3)nc2c1 (stereo not given) -2.4%, CN1CCN(/[N+]([O-])=N/Oc2ccc([N+](=O)[O-])cc2[N+](=O)[O-])CC1 20.9%, CO[C@H]1COC(=O)[C@@H](C)NC(=O)C/C=C\[C@@H](C)[C@H](OC)COC(=O)C/C=C\[C@@H]1C -4.07%, CCC(C)C1OC2(C=CC1C)CC1CC(C/C=C(/C)C(OC3CC(OC)C(OC4CC(OC)C(NC(C)=O)C(C)O4)C(C)O3)C(C)/C=C\C=C3\COC4C(O)C(C)=CC(C(=O)O1)C34O)O2 (stereo not given) -10.3%, COc1cc(=O)n2c(c1C(=O)NC(C)c1ccco1)CCN(C(=O)c1cn3ccc(C)cc3n1)CC2 (stereo not given) -2.08%, O=C(C[n+]1ccncc1)c1ccc2c(c1)CCCC2 -0.663%, COc1cccc(CN2CCC3(CC2)c2ccccc2[C@@H](NC(=O)c2ccccc2OC)[C@@H]3O)c1 -2.93%, CC1(C)[C@H](O[C@H]2O[C@H](C(=O)O)[C@@H](O)[C@H](O)[C@H]2O[C@@H]2O[C@H](C(=O)O)[C@@H](O)[C@H](O)[C@H]2O)CC[C@@]2(C)[C@H]1CC[C@]1(C)[C@H]2C(=O)C=C2[C@H]3C[C@@](C)(C(=O)O)CC[C@]3(C)CC[C@]21C -2.51%, COCC(=O)Nc1cc(C(=O)N2CCCC(c3ccccc3)CC2)c2c(c1)nc(-c1ccncc1)n2C (stereo not given) 1.99%, O=c1cc(-c2ccc(O)c(O)c2)oc2cccc(O)c12 -2.34%, NNc1nnc(Cc2ccncc2)c2ccccc12 -5.05%, Cc1oc(-c2cccc(NC(=O)c3ccccc3)c2)nc1CNC(=O)c1cnc2ccccn2c1=O -3.8%, O=C(c1cccc(F)c1)N1CCC2(CCCN(Cc3ccncc3)C2)CC1 -4.07%, COc1ccc(C(=O)N2CCC3(CCCN(C(c4ccccc4)c4ccccc4)C3)CC2)cc1 -2.87%, COc1ccnc(C[S@@](=O)[C@@H]2Nc3ccc(OC(F)F)cc3N2)c1OC -1.51%, CC(C)CN1CCc2nc(-c3ccccc3)c3c(c2C1)COC(C)C3 (stereo not given) -2.93%, C/C(CCN1CCCCc2nc(C)c(C)cc21)=N\O[C@@H](C)c1cn([C@@H]2COC[C@@H]2O)nn1 -4.19%, CCOC(=O)N1CCC(N2CCOc3ccc(CN4CCC(O)(c5cccnc5)CC4)cc3C2)CC1 -2.68%, C[C@H]1C[C@H]2[C@@H]3CCC4=CC(=O)C=C[C@]4(C)[C@@H]3C(=O)C[C@]2(C)[C@@]1(O)C(=O)CO -3.39%, CCc1noc(C)c1C(=O)NCCN1Cc2cc(OC)ccc2OC(CC)C1 (stereo not given) -4.48%, COc1ccccc1-c1ccc(C(=O)N(C)C(C)c2ccon2)c(N2CCN(c3ccccc3F)CC2)n1 (stereo not given) -4.71%, Cc1c(C(=O)NCC2CCCN(C)C2)cnn1-c1nccc(-c2ccco2)n1 (stereo not given) -1.59%, CC(C)N1C[C@@H](NCc2ccccc2O)C[C@H]1C(=O)N1CCN(c2cccc(C(F)(F)F)c2)CC1 -4.06%, C=CCOC(=O)C(C(C)=O)C(NC(=O)OC)c1ccccc1 (stereo not given) -3.7%, COC(=O)[C@@H]1CC[C@H](C)[C@@H](c2ccc(C)cc2)N1C(=O)c1ccc(/C=N\OC[C@@H](O)COCc2ccco2)cc1 3.64%, CC(=O)Oc1c2c(c3c(c1CC=C(C)C)O[C@@]14C(=CC5CC1C(C)(C)OC4(C/C=C(\C)C(=O)O)C5=O)C3=O)OC(C)(CCC=C(C)C)C=C2 (stereo not given in full) -12.4%, CCC1CN(CCNC(=O)c2cccc(C)n2)Cc2cc(OC)ccc2O1 (stereo not given) -0.701%, COc1ccc2c(c1)CCc1cnc(-n3ncc(C(=O)NCc4cccnc4)c3C3CC3)nc1-2 -2.79%, COc1cccc(-c2cc(=O)c3cc(NC(=O)c4ccc(C)cc4)ccc3[nH]2)c1 -1.6%, CN1CCCCCC1C(=O)NCCN1Cc2ccccc2OC(c2ccsc2)C1 (stereo not given) -4.87%, Cc1ncc2c(c1CNS(=O)(=O)N(C)C)CCN(C(=O)c1ccccc1F)C2 -3.66%, COc1ccc(F)c(CN2CCC3(CCC(CNC(=O)c4ccn(C)n4)O3)CC2)c1 (stereo not given) -4.54%, CC[C@H](C)[C@H](NC(=O)[C@@H](N)CCC(=O)O)C(=O)N[C@@H](CC(C)C)C(=O)N[C@@H](CC(=O)O)C(=O)N[C@H](C(=O)N1CCC[C@H]1C(=O)N[C@@H](CO)C(=O)N[C@H](C(=O)O)[C@@H](C)O)C(C)C -2.27%, CN1CC(O)c2cc(N=NC(N)=O)c(O)cc21 (stereo not given) 4.72%, OCC1CCCN(c2nc3cc4c(cc3cc2CNCc2cccs2)OCO4)C1 (stereo not given) -3.02%, COc1ccc(C)cc1N1C(=O)[C@@H]2C[C@H]1CN2Cc1cccc(OC)c1O -3.49%, CC(=O)OC[C@H]1O[C@@H](O[C@H]2[C@H](O)[C@@H](OC(=O)c3ccccc3C(=O)O)[C@H](O)O[C@@H]2COC(C)=O)[C@H](O)[C@@H](OC(=O)c2ccccc2C(=O)O)[C@@H]1O -0.805%, COc1cccc([C@H]2Oc3ccc(OC)cc3/C(=N\OCC[C@@H]3C=C[C@H](OC(C)=O)[C@H](COC(C)=O)O3)[C@@H]2O)c1 -2.8%, Cc1c(S(=O)(=O)O)oc2c1C(=O)C(=O)c1c-2ccc2c1CCCC2(C)C -3.94%, C[N+](C)(CCOc1ccccc1)Cc1cccs1 (tested in a mixture with another compound) -5.19%, CO[C@@H]1COC(=O)[C@H](Cc2ccccc2)NC(=O)C/C=C\[C@@H](C)[C@H](OC)COC(=O)[C@@H](C)NC(=O)C/C=C\[C@H]1C -5.06% and -3.17%, Cc1cnc(C)c(-c2cc(F)c3c(c2)CC(CNC(=O)c2cccc(Cn4cccn4)c2)O3)n1 (stereo not given) -2.2%, Cc1cc(-c2ccnc(-n3ncc(C(=O)NC(C)(C)CO)c3C3CC3)n2)c(C)s1 -3.21%, COc1ccc(/C=C/NC(=O)c2ccc(OC)cc2)cc1 -1.95%, C=CCC1CCC(=O)N2CCCC12 (stereo not given) -2.78%, COc1ccc(COC(=O)N/N=C2/C[C@@H](O)[C@@H](O)[C@@H]3[C@@H]4C(=O)N([C@@H](C)c5ccccc5)C(=O)[C@H]4CC[C@@H]23)cc1 -1.75%, C=C1/C(=C\C=C2\CCCC3(C)C2CCC3C(C)/C=C/C(O)C2CC2)CC(O)CC1O (stereo not given) -9.49%, COCCN1CCN(C(=O)c2sc3ncnc(NCC4CCCO4)c3c2C)CC1 (stereo not given) -1.15%, COc1ccc(C2CC(=O)c3c(O)cc(OC4OC(COC5OC(C)C(O)C(O)C5O)C(O)C(O)C4O)cc3O2)cc1O (stereo not given) -4.13%, Cc1cc[n+](C2CCCCC2)cc1 0.895%, CO[C@H]1COC(=O)[C@H](Cc2ccccc2)NC(=O)C/C=C\[C@@H](C)[C@H](OC)COC(=O)C/C=C\[C@@H]1C -4.82%, COc1ccc2c(c1)NC(=O)C2CC(=O)N1CCOc2c(cc(-c3cnc4ccccc4c3)cc2OC)C1 (stereo not given) -6.72%, O=C(CN1Cc2ccccc2OC(c2ccccc2)C1)N1CCCCC1c1cccnc1 (stereo not given) 0.385%, O=c1cc(-c2ccc(O)cc2)oc2c(-c3cc(-c4cc(=O)c5c(O)cc(O)cc5o4)ccc3O)c(O)ccc12 -1.39%, CCOc1ccc2nc(N3CCCN(CCCn4cccn4)CC3)nc(C)c2c1 0.4%

Potency, active:
C#C[C@]1(O)CC[C@H]2[C@@H]3CCC4=CC(=O)CC[C@@H]4[C@H]3CC[C@@]21CC 20 µM, COc1c(O)cc2oc(-c3ccc(O)c(O)c3)cc(=O)c2c1O 20 µM, CCOc1ccc(S(=O)(=O)Nc2cccc(C(=O)NCC3(N4CCCCC4)CCCCC3)c2)cc1 15.8 µM
